From PubChem BioAssay AID493034 (The Scripps Research Institute Molecular Screening Center, 2011) come the findings set out here.

Screen size: about 2,400 compounds; about 2,200 (92%) were called active.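 Rule for the calls: active = mean inhibition over triplicate runs exceeds the cutoff derived for the earlier primary screen (cut at about 25% in these data); inactive = the rest.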 So high a share suggests a set chosen from earlier hits. Some of the results follow.

In this assay the target is Platelet-activating factor acetylhydrolase IB subunit alpha2 (Homo sapiens) (UniProt P68402). Description: inhibition of human PAFAH1B2 catalytic subunit – biochemical, fluorescence polarization, FP-rhodamine probe, triplicate, confirmation (AID 493034).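 Note: 0% = enzyme with DMSO and 100% = wells lacking PAFAH1B2 protein; inhibitors lower polarization by leaving the probe unbound.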 The note with it: recombinant PAFAH1B2, FP-rhodamine probe fluorescence polarization; at 3.39 µM; hits give high values.
Chain of Platelet-activating factor acetylhydrolase IB subunit alpha2 (Homo sapiens) (P68402 whole entry, looked up): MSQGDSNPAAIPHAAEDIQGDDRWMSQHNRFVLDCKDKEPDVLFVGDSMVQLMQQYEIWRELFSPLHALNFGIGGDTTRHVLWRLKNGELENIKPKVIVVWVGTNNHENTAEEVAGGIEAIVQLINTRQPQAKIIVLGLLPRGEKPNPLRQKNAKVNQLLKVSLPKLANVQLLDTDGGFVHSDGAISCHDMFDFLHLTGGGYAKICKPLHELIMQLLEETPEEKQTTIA
As for `CC(C)c1ccc(-c2nc(N3CCOCC3)[nH]c(=O)c2C#N)cc1`, the inhibition (as a rule, the drop in the measured response relative to a control, in per cent) is 23.2% (inactive). `CC(C)C(C(=O)Nc1nccs1)c1ccc(Cl)cc1` (stereo not drawn): the inhibition is 17.2% (inactive). As to `Cc1c(NC(=O)CCSc2ccc(Cl)cc2)c(=O)n(-c2ccccc2)n1C`, the inhibition was 24% (inactive). The result for `O=c1[nH]c2cc(Cl)ccc2c(O)c1-c1cccc(Oc2ccccc2)c1` reads 27.1% (active); that for `O=C(O)c1[nH]c2ccccc2c1C(c1cc(Cl)cc([N+](=O)[O-])c1O)c1c(C(=O)O)[nH]c2ccccc12`, 43.8% (active).

`O=C(O)CC1c2ccccc2CCN1S(=O)(=O)c1ccc(F)cc1` (stereo not drawn): the inhibition was 19.8% (inactive). For `COc1ccc2[nH]c(C(=O)NCCN3CCOCC3)cc2c1`, the inhibition was 6.21% (inactive).

Consider `CCc1ccc(S(=O)(=O)NCCc2csc(-c3ccccc3)n2)s1`, for which the inhibition was 22.1% (inactive).

For the compound `N#Cc1c(NC(=O)C2CC=CCC2C(=O)O)sc2c1CCCCCC2` (stereo not drawn), the inhibition is 41.1% (active).

On to `N=C(N)c1ccc(N=Nc2c(O)ccc3c2[nH]c2ccccc23)cc1`, for which the inhibition was 33.4% (active). Take `O=C(C[C@@H]1C/C=C\C[C@@H](Cc2ccc(F)cc2)C(=O)OC[C@H]2CCCN2C1=O)N[C@H](CO)Cc1ccccc1`: the inhibition was 32.1% (active). Turning to `Nc1ccc(CSc2ccc(Cl)cc2)cc1`, the inhibition is 21.7% (inactive). The result for `O=C(NCC(c1ccco1)N1CCCCC1)c1ccc(COc2ccc(Cl)cc2)cc1` (stereo not drawn) reads 20% (inactive); that for `CCN(c1ccccc1)S(=O)(=O)c1cc(C(=O)O)ccc1C`, 45.1% (active). On to `CCc1ccc([C@@H]2CC=C(C(=O)O)[C@H](c3ccc(C(C)(C)C)cc3)N2S(=O)(=O)c2ccc(C)cc2)cc1`, for which the inhibition is 97.5% (active). Consider `O=C(O)c1[nH]c2ccc(Cl)cc2c1CCN1C(=O)c2ccccc2C1=O`, for which the inhibition was 79.2% (active). On to `CC1CCN(S(=O)(=O)c2ccc(NC(=O)[C@@H]3CCCC[C@@H]3C(=O)O)cc2)CC1`, for which the inhibition was 39.3% (active). The result for `Cc1ccc(S(=O)(=O)NC(=O)Nc2nc(-c3ccc(F)c(F)c3)cs2)cc1` reads 9.68% (inactive); that for `O=[N+]([O-])c1cc(-c2csc(NCCc3nc4cc(C(F)(F)F)ccc4n3CCCO)n2)ccc1Cl`, 14.9% (inactive). As for `O=C(COc1ccc(Cl)cc1)NNC(=O)C(=O)N1CCCCC1`, the inhibition was 19.2% (inactive). On to `Cc1ccc(S(=O)(=O)n2nc(-c3cccnc3)nc2N)cc1`, for which the inhibition is 23.2% (inactive). With `Nc1nc(-c2ccccc2)cs1`, the inhibition was 35.5% (active).

Take `CCCCOc1ccc(S(=O)(=O)NC(=O)NCc2ccc(OCCC)cc2)cc1`: the inhibition is 32.1% (active). To `COc1cc(/C=C2\SC(=S)N(CC(=O)O)C2=O)ccc1OS(=O)(=O)c1ccc(C)cc1` belongs 38.1% (active). For the compound `CCCCCCCCCCCCCC(=O)O`, the inhibition is 22.4% (inactive). With `Cc1ccc(S(=O)(=O)Oc2ccc(C3C4=C(CCCC4=O)N(CCC(=O)O)C4=C3C(=O)CCC4)cc2Cl)cc1`, the inhibition is 33.9% (active). Regarding `CC(C)c1ccc(C(C)NCCS(=O)(=O)c2ccc(Cl)cc2)cc1` (stereo not drawn), the inhibition is 18.1% (inactive). For `O=C(CCc1ccccc1)c1c(O)cc(O)cc1O`, the inhibition is 26.6% (active). Consider `N#Cc1c(-c2ccccc2)nc(SCc2ccc(Cl)cc2)[nH]c1=O`, for which the inhibition is 40% (active). Turning to `Cc1noc(NS(=O)(=O)c2ccc(NC(=O)CC34CC5CC(CC(Br)(C5)C3)C4)cc2)c1C`, the inhibition is 30.9% (active). To `COc1ccc(NC(=O)Nc2cccc3c2O[C@H](CN(C)C(=O)Nc2ccc(C(F)(F)F)cc2)[C@@H](C)CN([C@H](C)CO)C3=O)cc1` belongs 56.9% (active). For `O=C(NNS(=O)(=O)c1cccc(Cl)c1)c1cc(-c2ccc(F)cc2)nc2ccccc12`, the inhibition was 48.9% (active). `C[C@@H]1COC(=O)[C@H](Cc2ccc(F)cc2)C/C=C\C[C@@H](CC(=O)NCCO)C(=O)N1`: the inhibition is 22.3% (inactive). As to `Cc1cccc(OCC(=O)NCC(=O)N/N=C/c2cc(Br)cc(Br)c2O)c1`, the inhibition was 19.1% (inactive).

As to `CCOC(=O)N1CCN(C(=O)c2ccccc2NC(=O)COc2ccccc2)CC1`, the inhibition was 1.01% (inactive). On to `O=C(NCc1ccc(Cl)cc1)C(=O)NCC1OCCN1S(=O)(=O)c1cc(F)ccc1F` (stereo not drawn), for which the inhibition is 20.3% (inactive). In the case of `C[C@H](CO)N1C[C@H](C)[C@@H](CN(C)C(=O)Nc2ccccc2)Oc2c(NC(=O)Nc3ccc(C(F)(F)F)cc3)cccc2C1=O`, the inhibition was 23.4% (inactive).

As for `Cc1cc(-c2ccccc2)c2ccc(NC(=O)C(C)(C)C)nc2n1`, the inhibition was 23.8% (inactive). `Cc1nc(-c2cccc(S(=O)(=O)N3CCC(C)CC3)c2)cs1`: the inhibition is 23.7% (inactive).

In the case of `CNC(=O)c1cc(C(=O)c2ccc(Cl)cc2)c(Br)[nH]1`, the inhibition is 14% (inactive). For the compound `CC(C)C1Nc2ccc(S(N)(=O)=O)cc2C2C=CCC21` (stereo not drawn), the inhibition was 23% (inactive). Take `Cc1ccc(S(=O)(=O)n2oc(=O)c(C3CCCCC3)c2N)cc1`: the inhibition is 23.5% (inactive). Regarding `O=C(O)c1[nH]c2ccccc2c1C(c1cccc(O)c1)c1c(C(=O)O)[nH]c2ccccc12`, the inhibition is 80.5% (active). Turning to `CC(Oc1ccc2c(-c3ccccc3)cc(=O)oc2c1)C(=O)N[C@H](Cc1c[nH]c2ccccc12)C(=O)O` (stereo partly drawn), the inhibition was 64.3% (active). As to `CC1(C)Cc2ccccc2C2=C(C(=O)N3CCCCCC3)C(=O)C(=O)N21`, the inhibition is 64.2% (active). As to `C=CCO/N=C(\C)c1c(O)c(C)c(-c2ccccc2)n(-c2ccccc2)c1=O`, the inhibition was 25.2% (active). To `O=C(O)c1ccn2c(C(=O)c3ccc(Cl)cc3)c(-c3ccccc3)cc2c1` belongs 62.6% (active). As to `Oc1[nH]c2ccc(Br)cc2c1N=Nc1nn[nH]n1`, the inhibition was 69.4% (active).

Regarding `O=C(Oc1ccc(-c2ccccc2)cc1)c1ccco1`, the inhibition is 23.7% (inactive). `O=C(CNC(=O)OCc1ccccc1)Oc1cc2oc(=O)cc(-c3ccccc3)c2cc1Cl`: the inhibition is 50.6% (active). For `NC(=NCCc1ccc(Cl)cc1)NS(=O)(=O)c1ccc(F)cc1`, the inhibition is 50.7% (active). Regarding `O=S(=O)(NCc1ccc(Cl)cc1)c1ccc(Cl)nc1`, the inhibition is 22.4% (inactive). Regarding `O=C(CCl)N(c1ccccc1)C1CCCCC1`, the inhibition is 29.2% (active).

For the compound `COc1ccccc1NC(=S)NCCc1ccc(Cl)cc1`, the inhibition was 25.7% (active). On to `O=C(COC(=O)C12CC3CC(CC(Br)(C3)C1)C2)Nc1cccnc1Cl`, for which the inhibition is 36.7% (active). Regarding `Cc1ccc(NS(=O)(=O)c2cc([N+](=O)[O-])ccc2NNC(=S)Nc2cccc(Cl)c2)c(C)c1`, the inhibition was 30.2% (active). To `O=C(c1cc([N+](=O)[O-])ccc1N1CCN(S(=O)(=O)c2ccc(Cl)c(Cl)c2)CC1)N1CCOCC1` belongs 27.3% (active).

With `CC(C)(C)NC(=O)C(=O)NNC(=O)COc1ccc(Br)cc1`, the inhibition was 23.5% (inactive). As to `Cc1ccc(S(=O)(=O)N2[C@@H](c3ccc(Br)cc3)C(C(=O)O)=CC[C@H]2c2ccc(C(C)C)cc2)cc1`, the inhibition is 93.5% (active).

On to `CSCCC(NS(=O)(=O)c1ccc(Cl)cc1)C(=O)OCc1cccc(Cl)c1` (stereo not drawn), for which the inhibition is 23.1% (inactive). The result for `O=C(NNC(=O)C12CC3CC(CC(Cl)(C3)C1)C2)c1csc(N2CCOCC2)n1` reads 23% (inactive); that for `CC(CCc1ccccc1)NC(=O)COC(=O)C12CC3CC(CC(Br)(C3)C1)C2` (stereo not drawn), 38.2% (active); that for `Cc1ccc([C@@H]2CC=C(C(=O)O)[C@H](c3ccc(C(C)(C)C)cc3)N2S(=O)(=O)c2ccc(C)cc2)cc1`, 95.5% (active). For `Cc1nc2ccccn2c1-c1ccnn1S(=O)(=O)c1ccc(F)cc1`, the inhibition is 22.7% (inactive). To `C=C(C)C(COc1c2occc2cc2ccc(=O)oc12)OC(C)(C)C(O)COc1c2occc2cc2ccc(=O)oc12` (stereo not drawn) belongs 67.4% (active); to `CN(CCc1ccccn1)C(=S)NC(=O)c1ccco1`, 3.54% (inactive); to `CCN(C(=O)COC(=O)c1cc(NS(=O)(=O)c2ccc(Cl)c([N+](=O)[O-])c2)ccc1O)C1CCCCC1`, 36.1% (active). On to `COc1ccc(S(=O)(=O)Nc2ccc3c(c2)CC(=O)N([C@@H](C)CO)C[C@@H](C)[C@@H](CN(C)Cc2ccccc2)O3)cc1`, for which the inhibition is 26.1% (active). As for `CC(=O)Nc1ccc(NC(=O)C(C)OC(=O)C2(c3ccc(F)cc3)CCCC2)cc1` (stereo not drawn), the inhibition is 23.3% (inactive). In the case of `O=C(Nc1sc(-c2ccccc2)cc1C(=O)O)c1ccccc1`, the inhibition was 28.8% (active). As for `Cc1ccc(S(=O)(=O)N2[C@@H](c3ccc(C(C)(C)C)cc3)C(C(=O)O)=CC[C@H]2c2cccc(Cl)c2)cc1`, the inhibition is 70.5% (active). Take `CC(NC(=O)c1cc2cc(Br)ccc2oc1=N)c1ccccc1` (stereo not drawn): the inhibition was 21.8% (inactive). On to `Nc1nc(-c2cccc(F)c2)cs1`, for which the inhibition is 36.3% (active). In the case of `O=C(O)CC/C(=C\c1ccc(N2CCOCC2)c([N+](=O)[O-])c1)c1nc2ccccc2s1`, the inhibition was 91.2% (active).

`OC(c1ccc(F)cc1)(C1CCCCC1)C(CN1CCOCC1)c1ccccc1` (stereo not drawn): the inhibition is 23.5% (inactive). The result for `Nc1nc(C2CCCCC2)cs1` reads 55.7% (active); that for `O=C(CSc1ncn[nH]1)NCCc1ccc(Cl)cc1`, 18.2% (inactive); that for `O=C(O)COc1ccccc1-c1nc(-c2ccccc2)c(-c2ccccc2)[nH]1`, 24% (inactive). For the compound `Cc1ccc(S(=O)(=O)n2ccc3c(OCCOCCSCC(NC(=O)OC(C)(C)C)C(=O)O)cccc32)cc1` (stereo not drawn), the inhibition was 85.8% (active). As to `N#CC1=C(N)c2ccccc2CC12CCCCC2`, the inhibition was 17.4% (inactive). In the case of `CCCn1cnc2cc(NCc3ccc(Br)cc3)ccc21`, the inhibition is 33.7% (active). The result for `COc1cc(C(=O)O[C@H]2CC(C)=CC[C@@]3(C)CC[C@@](O)(C(C)C)[C@H]23)ccc1O` reads 23.9% (inactive); that for `O=C(COC(=O)C12CC3CC(CC(Br)(C3)C1)C2)Nc1ccc2[nH]c(=O)[nH]c2c1`, 31.2% (active). To `C[C@@H]1CN([C@H](C)CO)C(=O)c2cccc(NC(=O)NC3CCCCC3)c2O[C@@H]1CN(C)C(=O)Nc1ccc(C(F)(F)F)cc1` belongs 55.7% (active); to `CC1CCCC(NC(=O)c2cccc(S(=O)(=O)NCc3ccccc3)c2)C1C` (stereo not drawn), 18.3% (inactive). For the compound `CC(=O)N1CCOc2ccc(S(=O)(=O)NCc3ccc(C)cc3)cc21`, the inhibition was 23.4% (inactive). As to `O=C(O)c1cc(NC(=S)NC(=O)C(c2ccccc2)c2ccccc2)ccc1Cl`, the inhibition is 20.9% (inactive). Consider `COC(=O)c1c(NC(=O)C2C3CCC(O3)C2C(=O)O)sc2c1CCCCCC2` (stereo not drawn), for which the inhibition was 39.5% (active).
